# DT40 TDP1 CPT: DT40-hTDP1 cell growth loss with CPT; Potency, µM (top dose mostly 46.2 µM), without a hit: at the top dose activity change, negative = growth inhibition, hits mostly inhibitors; chicken DT40 Tdp1-/-;hTDP1 cells + 20 nM CPT, ATP luminescence, 48 h; 12% of 420,000 active; note: potency is the fitted concentration of half-maximal effect; nearly all actives have a fitted effect of over 55% in size
#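 Chicken DT40 Tdp1-/- cells complemented with human TDP1, 400 cells/well, exposed to compounds plus 20 nM camptothecin for at least 48 h at 37 C; viability read as ATP content by CellTiter-Glo luminescence.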
# DT40 TDP1 no CPT: qHTS for Inhibitors of human tyrosyl-DNA phosphodiesterase 1 (TDP1): qHTS in cells in absence of CPT; Potency, µM (highest dose often 46.2 µM), without a hit: at the top dose activity change, negative = growth inhibition, most hits filed as inhibitors; AID 686978, 2013; DT40 Tdp1-/- hTDP1 cells, no CPT, ATP luminescence, 48 h; 15% of 420,000 active; note: potency is the fitted concentration of half-maximal effect; nearly all actives have a fitted effect of over 55% in size
#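 Readout: luminescence from CellTiter-Glo after 30 min in the dark at RT. Cells: DT40 Tdp1-/- with stable hTDP1, 400/well. Exposure: compounds alone, ≥48 hr, 37 °C.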
# ELG1 DNA repair: ELG1-dependent DNA repair inhibition. HEK293T ELG1-luciferase reporter, luminescence, 16 h; DNA damage induced by 5-fluorouridine. Potency, µM (titrated, usually from 46.1 µM), for inactives: top-dose activity change, negative = inhibition, most hits filed as inhibitors. 2.3% of 330,000 active. AID 504467; note: potency is the fitted concentration of half-maximal effect; nearly all actives have a fitted effect of over 55% in size
#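 Step one: seed 2,000 cells per well. Step two: pin-transfer compound or DMSO alongside 5-fluorouridine. Step three: incubate 16 hr, 37 °C, 5% CO2. Step four: add ONE-Glo, wait 30 min, read luminescence.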
# VP16 counter: Gal4-VP16 reporter inhibition counter-screen | Drosophila S2 Gal4-VP16 UAS-luciferase, luminescence, 20 h | Potency, µM (highest dose often 53.6 µM), without a hit: top-dose activity, negative = inhibition, most hits filed as inhibitors | 3.5% of 310,000 active;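 note: Gal4-VP16 expression switched on by copper sulfate through the metallothionein promoter; potency is the fitted concentration of half-maximal effect; nearly all actives have a fitted effect of over 50% in size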
# IL-1B inflam inh: inflammasome signaling inhibition, IL-1 beta readout | THP-1 LPS/ATP IL-1B secretion, AlphaLISA, 16 h; stronger effect = lower value | activity change, % at 57.5 µM | 4.7% of 360,000 active; in the data active = activity change below about -50%; inconclusive = mostly about -30% to -49%
#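 THP-1 cells pretreated 1 hr with compounds (up to 57.5 uM final), then stimulated with LPS (250 ng/mL final) plus ATP (1.25 mM final); secreted IL-1B measured by AlphaLISA after 16 hr, decreased signal indicating inhibition.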
# RORgamma inh: blocks mouse ROR gamma transcriptional activity. Potency, µM (series often up to 53.6 µM), for inactives: top-dose activity change, negative = inhibition, hits mostly inhibitors. Drosophila S2 Gal4-RORgamma UAS-luciferase reporter, 20 h. P51450. 5.4% of 310,000 active; note: potency is the fitted concentration of half-maximal effect; nearly all actives have a fitted effect of over 60% in size
# Target sequence (P51450 whole entry, looked up, the tested form may be a part): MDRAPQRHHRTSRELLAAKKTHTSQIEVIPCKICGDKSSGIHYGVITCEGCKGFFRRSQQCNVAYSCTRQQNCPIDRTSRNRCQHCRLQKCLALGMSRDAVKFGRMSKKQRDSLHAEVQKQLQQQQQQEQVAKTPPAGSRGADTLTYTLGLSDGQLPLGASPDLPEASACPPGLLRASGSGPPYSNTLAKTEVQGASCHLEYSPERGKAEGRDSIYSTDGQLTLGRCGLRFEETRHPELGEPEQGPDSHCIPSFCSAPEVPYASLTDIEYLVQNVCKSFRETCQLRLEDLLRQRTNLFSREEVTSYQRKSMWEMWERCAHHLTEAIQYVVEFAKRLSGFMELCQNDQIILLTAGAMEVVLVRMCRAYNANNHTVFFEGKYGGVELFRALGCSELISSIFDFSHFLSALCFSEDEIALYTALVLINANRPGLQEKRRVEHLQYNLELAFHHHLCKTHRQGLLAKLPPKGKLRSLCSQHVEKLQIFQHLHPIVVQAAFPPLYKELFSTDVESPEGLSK
#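 Drosophila Schneider cells stably carrying a metallothionein-driven Gal4 DBD–ROR gamma fusion and a UAS-Photinus luciferase reporter were exposed to compound for 1 hr, then induced with copper sulfate (700 uM final) for 20 hr at ambient temperature before luminescence reading.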
# The depositor's hits bear a star; i = inactive; ? = inconclusive; · = no result given; [ ] = remark or other dose. Only some compounds are listed: those with a hit (about 21% of all), similar ones and a draw of the others. Unless noted, calls come from the whole dose curve; as a rule, active = well fitted curve in the direction sought with a large enough effect; inconclusive = small, poorly fitted or top-dose-only effect, or another doubt; inactive = no such curve, though single readings can be large; an effect the other way counts as inactive or inconclusive. % is set by controls: 0 for no effect and ±100 for the full control effect.
SMILES,DT40 TDP1 CPT,DT40 TDP1 no CPT,ELG1 DNA repair,VP16 counter,IL-1B inflam inh,RORgamma inh
Cc1ccc(C(=O)Nc2cccc([N+](=O)[O-])c2)cc1S(=O)(=O)Nc1cccc(C(=O)O)c1,?,?,-2.5%,11.2%,12.5,15.2%
COc1ccc(N2C(=S)NC(C)(C)CC2(C)c2ccc(OC(C)=O)cc2OC(C)=O)cc1 (stereo not drawn),13.5%,9.9%,-9.5%,?,7.0,10µM*
Cc1cccc(-c2noc(CN(C(=O)c3ccc4c(c3)OCO4)C(C)C)n2)c1,18.4µM*,?,?,-16.4%,-12.8,-2.5%
O=C(COC(=O)c1cc(S(=O)(=O)N2CCOCC2)ccc1F)c1ccc[nH]1,7.5%,-3.6%,16.2%,2.9%,-62.5*,1.6%
CCN1C(=O)[C@@H]2[C@H]3C(=CC[C@H]2C1=O)C(=O)[C@H]1OC1[C@H]3O (stereo partly drawn),·,·,·,?,·,2µM*
O=C(NNc1ccc([N+](=O)[O-])cc1[N+](=O)[O-])C1C2CCCCC21 (stereo not drawn),-9.2%,?,-7.8%,7.0%,-15.6,9.8%
O=c1c2sccc2[nH]c(=S)n1-c1ccccc1,1.4%,0.7%,0.0%,3.55µM*,1.6,?
CC(C)c1nnc(NC(=O)CCC(=O)NC2CCCc3ccccc32)s1 (stereo not drawn),?,14.6µM*,?,2.8%,43.8,1.0%
COc1ccc(NC(=O)C(Cc2ccccc2)NS(=O)(=O)c2ccc3c(c2)CCC(=O)N3)c(OC)c1 (stereo not drawn),-4.3%,?,·,·,·,·
NC(=O)CN1CCN(c2cccc(Cl)c2)CC1,0.1%,-10.1%,10.7%,11.0%,-8.2,-0.2%
CCOc1ccc2ncc(S(=O)(=O)c3ccccc3)c(N3CCC4(CC3)OCCO4)c2c1,·,·,?,-16.8%,·,18.9%
CCOc1ccccc1NC(=O)c1cc(S(=O)(=O)N2CCOCC2)cn1C,5.3%,-1.6%,·,·,·,·
O=C(NC(=S)NCCSc1ccccc1)c1cccnc1,-21.4%,-26.7%,?,?,15.7,12.6µM*
CC(=O)N1CCC(N(CCN2CCOCC2)C(=S)Nc2ccc(C)cc2)CC1,19.5%,-21.9%,13.1%,6.6%,28.4,-1.3%
CC(NC(=O)CCc1nnc(-c2ccc(-c3ccccc3)cc2)o1)c1nccs1 (stereo not drawn),25.9µM*,20.6µM*,?,-25.7%,-15.2,-27.5%
CCCc1cc(=O)[nH]c(SCC(=O)Nc2ccc(OC(F)F)cc2)n1,-9.0%,-14.0%,-2.7%,1.2%,11.2,32.2%
COC(=O)N1CCN(c2ccc(Cl)c(Cl)c2)CC1,?,?,?,?,-7.0,-12.8%
O=C(Nc1cccc(F)c1)N1CC2(CCN(S(=O)(=O)c3ccccc3)CC2)C1,?,?,·,-0.4%,·,21.3%
O=C(O)c1ccc(N[C@@H]2OC[C@@H](O)[C@@H](O)[C@@H]2O)cc1,·,·,·,-2.2%,·,-10.3%
CCC(=O)NC(C)c1nc2ccccc2n1C (stereo not drawn),3.5%,-7.1%,1.3%,·,-14.6,1.1%[0.365 µM]
Cc1ccc(-c2nnc(Cc3ccc([N+](=O)[O-])cc3)o2)cc1,-28.4%,?,?,?,-10.4,0.282µM*
O=S1(=O)C[C@H](N2CCN(CCO)CC2)[C@@H](COCc2ccccc2)N1,11.0%,14.0%,·,·,-6.9,·
CCc1ccc(N2CC(C(=O)N/N=C/c3ccccc3OC)CC2=O)cc1 (stereo not drawn),-6.2%,-25.7%,7.2%,-6.5%,-2.7,3.1%
Cc1ccc(NC(=O)NNC(=O)c2cc3ccccc3cc2O)cc1C,-3.9%,5.0%,7.2%,-1.7%,8.7,-17.6%
COc1ccccc1CSc1nc2n(n1)C(c1ccccc1)C(C(=O)Nc1ccc(C)cc1)=C(C)N2 (stereo not drawn),16.4µM*,23.1µM*,·,·,·,·
SMILES,DT40 TDP1 CPT,DT40 TDP1 no CPT,ELG1 DNA repair,VP16 counter,IL-1B inflam inh,RORgamma inh
Cc1ccc(Cl)cc1-n1c(=O)cc(N2CCN(c3ccccc3)CC2)[nH]c1=O,-27.7%,?,·,·,·,·
CCCCCOc1ccc(C(=O)N(Cc2ccccc2)C2CCS(=O)(=O)C2)cc1 (stereo not drawn),?,20.6µM*,·,·,·,·
CCN1C[C@@H]2[C@@H]3C(=O)N(C)C(=O)[C@@H]3[C@](C)(C1=O)N2C(=O)c1ccc(C)cc1,5.5%,-3.6%,·,·,6.0,·
CC(=O)N1CCN(c2ccc(NC(=S)NC(=O)c3ccc(C)c([N+](=O)[O-])c3)cc2)CC1,-14.8%,?,20.6µM*,7.94µM*,-18.5,?
Cc1n[nH]c(=O)[nH]c1=O,·,·,·,3.6%[17 µM],·,3.5%[16.9 µM]
CCc1nc(SCC(=O)N2CCN(c3ccccc3)CC2)c2oc3ccccc3c2n1,25.9µM*,20.6µM*,?,0.0%,-67.1*,?
O=C(O)c1cnn(-c2nc(-c3ccc(Br)cc3)cs2)c1C(F)(F)F,-6.5%,?,?,?,-11.0,2.3%
CCOC(=O)c1ccc(-n2c(CN(CC)CC)nc3ccc([N+](=O)[O-])cc3c2=O)cc1,18.4µM*,?,7.0%,-8.0%,36.0,25.7%
O=C(C1CC1)N1N=C(c2ccccc2)CC1(O)C(F)(F)C(F)(F)F (stereo not drawn),18.4%,-2.7%,?,?,4.7,11.2µM*
Cc1cc(-c2ccc(S(=O)(=O)Nc3cccc(C(F)(F)F)c3)s2)on1,20.6µM*,?,·,·,·,·
c1ccc(CSc2nnc(-c3cccs3)n2Cc2ccco2)cc1,?,?,13.3%,22.3%,-66.6*,39.3%
Cn1c(=O)cc(OCC(=O)NCCCN2CCN(c3cccc(Cl)c3)CC2)c2ccccc21,?,16.4µM*,-7.4%,-1.5%,-17.8,-17.3%
CCN(Cc1ccccc1)C(=O)Cn1c(=O)n(-c2cccc(C)c2)c(=O)c2c1c1cc(OC)ccc1n2C,11.6µM*,16.4µM*,·,·,·,·
Cc1cc(C)c(C(=O)NCC2CCCO2)c(C)c1C(=O)NCC1CCCO1 (stereo not drawn),1.0%,-6.3%,-4.8%,-7.5%,4.9,12.1%
O=C(Nc1ccc(C(=O)N2CCN(c3ccc(Cl)cc3)CC2)cc1)C1=CSCCO1,0.0%,?,6.0%,-2.2%,4.4,29.1%
Cc1noc(C)c1S(=O)(=O)Nc1ccc2c(c1)C(=O)N([C@H](C)CO)C[C@H](C)[C@@H](CN(C)C(=O)NC1CCCCC1)O2,-0.6%,3.4%,3.4%,·,-0.5,·
CC1CCCN(C(=O)COC(=O)Cc2c(F)cccc2Cl)C1 (stereo not drawn),-6.8%,-17.0%,?,?,-1.1,1.5%
COC(=O)[C@@H]1C[C@@H](NC(=O)c2cnsn2)CN1Cc1ccc(Cl)cc1,-12.7%[9.04 µM],-14.9%,·,·,·,·
S=c1nc(C2COc3ccccc3O2)[nH][nH]1 (stereo not drawn),-4.5%,-16.8%,-2.6%,17.1%,-0.7,12.6µM*
CC(/C=C/C=C(C)/C=C/C(=O)O)=C\C=C\C=C(C)\C=C\C=C(C)\C=C\C(=O)O,·,·,·,-5.1%,·,-10.9%
Cc1ccc(S(=O)(=O)N2CCC(C(=O)NCc3ccccc3Cl)CC2)cc1,?,?,-20.4%,-9.3%,-12.1,3.3%
CC(=O)Nc1ccc(NC(=O)c2ccc(C)c(S(=O)(=O)Nc3cccc(C)c3)c2)cc1,?,?,20.6µM*,-23.9%,-20.7,41.9%

# Screens deposited in PubChem BioAssay by National Center for Advancing Translational Sciences (NCATS).
